Our source for the normalized growth values is PubChem BioAssay AID1159580 (chemical genetic matrix, 2015).

In all, about 5,500 compounds went through this assay and about 2,000 (36%) were called active. Not shown: some 18% with an inconclusive outcome. This is one part of the list. Values without a mark were called inactive. Cut-off read from the data, not from the text of the source: active = normalized growth mostly below about 0.91 (no sharp cut-off); inconclusive = no clear call, values can overlap the other calls; inactive = mostly above about 0.92.

This assay in a line: chemical genetic growth profiling, strain panel (AID 1159580).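 Note: tested at 20 µM; growth read once vehicle control cultures reached saturation at 30 °C; 1 = growth at the plate median or of vehicle wells; lower values mean less growth of the strain.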 Conditions: growth OD.
[1] abbreviates: S. cerevisiae deletion strains, locus YGR078C, strain PAC10, active compounds read low.
Setting [2] is: S. cerevisiae deletion strains, locus YMR307W, strain GAS1, active compounds read low.
Setting [3] is: S. cerevisiae deletion strains, locus YNL153C, strain GIM3, active compounds read low.
Where [4] appears, read: S. cerevisiae deletion strains, locus YNL322C, strain KRE1, active compounds read low.
Setting [5] is: S. cerevisiae deletion strains, locus YPL055C, strain LGE1, active compounds read low.
[6] abbreviates: S. cerevisiae deletion strains, locus YPL241C, strain CIN2, active compounds read low.
The mark [7] stands for this setting: S. cerevisiae deletion strains, locus YAL013W, strain DEP1, active compounds read low.
[8] abbreviates: S. cerevisiae deletion strains, locus YBR229C, strain ROT2, active compounds read low.
[9] abbreviates: S. cerevisiae deletion strains, locus YCL061C, strain MRC1, active compounds read low.
The mark [10] stands for this setting: S. cerevisiae deletion strains, locus YDL101C, strain DUN1, active compounds read low.
[11] abbreviates: S. cerevisiae deletion strains, locus YDR150W, strain NUM1, active compounds read low.
[12] abbreviates: S. cerevisiae deletion strains, locus YEL061C, strain CIN8, active compounds read low.
Where [13] appears, read: S. cerevisiae deletion strains, locus YHR030C, strain SLT2, active compounds read low.
The mark [14] stands for this setting: S. cerevisiae deletion strains, locus YHR087W, strain rtc3, active compounds read low.
[15] abbreviates: S. cerevisiae deletion strains, locus YJR043C, strain POL32, active compounds read low.
Where [16] appears, read: S. cerevisiae deletion strains, locus YJR075W, strain HOC1, active compounds read low.
The mark [17] stands for this setting: S. cerevisiae deletion strains, locus YKL190W, strain CNB1, active compounds read low.
[18] abbreviates: S. cerevisiae deletion strains, locus YLR039C, strain RIC1, active compounds read low.
Where [19] appears, read: S. cerevisiae deletion strains, locus YLR058C, strain SHM2 (second series), active compounds read low.
The mark [20] stands for this setting: S. cerevisiae deletion strains, locus YLR085C, strain ARP6, active compounds read low.
[21] abbreviates: S. cerevisiae deletion strains, locus YLR262C, strain YPT6, active compounds read low.
[22] abbreviates: S. cerevisiae deletion strains, locus YML094W, strain GIM5, active compounds read low.
Setting [23] is: S. cerevisiae deletion strains, locus YMR219W, strain ESC1, active compounds read low.
The mark [24] stands for this setting: S. cerevisiae deletion strains, locus YMR263W, strain SAP30, active compounds read low.
The mark [25] stands for this setting: S. cerevisiae deletion strains, locus YNL298W, strain CLA4 (second series), active compounds read low.
Where [26] appears, read: S. cerevisiae deletion strains, locus YNR030W, strain Alg12, active compounds read low.
Where [27] appears, read: S. cerevisiae deletion strains, locus YPR135W, strain CTF4, active compounds read low.

For the compound `OCc1cnc[nH]1`, the normalized growth by setting is: (S. cerevisiae deletion strains, locus YAL040C, strain CLN3, active compounds read low) 0.98; (S. cerevisiae deletion strains, locus YCL061C, strain MRC1 (second series), active compounds read low) 1; (S. cerevisiae deletion strains, locus YDR363W, strain ESC2, active compounds read low) 1.01; (S. cerevisiae deletion strains, locus YER002W, strain NOP16, active compounds read low) 1.03; under setting [1], 1.01; (S. cerevisiae deletion strains, locus YGR229C, strain SMI1, active compounds read low) 0.987. The normalized growth under setting [2] is 1; the normalized growth under setting [3] was 1.05; the normalized growth (S. cerevisiae deletion strains, locus YNL175C, strain NOP13, active compounds read low) is 1.02; the normalized growth (S. cerevisiae deletion strains, locus YNL197C, strain WHI3, active compounds read low) was 1.01; the normalized growth (S. cerevisiae deletion strains, locus YNL224C, strain SQS1, active compounds read low) was 1.01; the normalized growth under setting [4] is 1. In addition, the normalized growth (S. cerevisiae deletion strains, locus YOR083W, strain WHI5 (second series), active compounds read low) was 0.989; the normalized growth under setting [5] was 1.01; the normalized growth under setting [6] was 1.01.
Turning to `N#Cc1ncc(C(F)(F)F)cc1Oc1ccc(Cl)cc1`, the normalized growth under setting [7] was 0.921 (active); the normalized growth under setting [8] was 0.789 (active); the normalized growth under setting [9] is 0.898 (active); the normalized growth under setting [10] was 0.868 (active); the normalized growth under setting [11] was 0.799 (active); the normalized growth under setting [12] was 0.903 (active). Also, the normalized growth reads like this: under setting [1], 0.708 (active); under setting [13], 0.843; under setting [14], 0.745 (active); under setting [15], 0.911 (active); under setting [16], 0.594 (active); under setting [17], 0.842 (active). Also, the normalized growth under setting [18] was 0.694 (active); the normalized growth under setting [19] was 0.829 (active); the normalized growth under setting [20] is 0.595 (active); the normalized growth under setting [21] was 0.658 (active); the normalized growth under setting [22] was 0.907; the normalized growth under setting [23] was 0.814 (active). For the same compound, the normalized growth is 0.913 under setting [24]; 1.01 under setting [2]; 0.892 (active) under setting [3]; 0.709 (active) under setting [25]; 0.849 (active) under setting [4]; 0.737 (active) under setting [26]. The normalized growth under setting [5] is 0.751 (active); the normalized growth under setting [6] is 0.844 (active); the normalized growth under setting [27] was 0.889; the normalized growth (S. cerevisiae strains, strain wild type, active compounds read low) was 0.851 (active).
In the case of `N#Cc1c(F)cccc1Oc1ccc(F)cc1`, the normalized growth is, setting by setting: under setting [7], 0.999; under setting [8], 0.957; under setting [9], 1.01; under setting [10], 0.98; (S. cerevisiae deletion strains, locus YDL134C, strain PPH21, active compounds read low) 0.986; under setting [11], 0.941. In addition, the normalized growth was 0.966 under setting [12]; 0.971 under setting [1]; 0.848 under setting [13]; 0.948 under setting [14]; 0.999 under setting [15]; 0.946 under setting [16]. Moreover, the normalized growth is 0.972 under setting [17]; 0.851 under setting [18]; 0.979 under setting [19]; 0.941 under setting [20]; 0.907 under setting [21]; 0.97 under setting [22]. The normalized growth runs as follows: under setting [23], 0.971; under setting [24], 0.998; under setting [2], 0.891; under setting [3], 0.991; under setting [25], 0.928; under setting [4], 0.962. For the same compound, the normalized growth under setting [26] was 0.986, the normalized growth under setting [5] was 0.956, the normalized growth under setting [6] is 0.978 and the normalized growth under setting [27] is 0.905.
